Among the data in PubChem BioAssay (EPA / NIEHS) are outcome and AC50 values, retold here.

The source made the active and inactive calls. How the source made its calls: active means hit-call score of the fitted dose curve at least 0.9, where 1 is the maximum; inactive means score below 0.9.

Test [1] in a line: APR_HepG2_CellCycleArrest_24hr: Apredica 24-hour HepG2 Assay for Cell Cycle Arrest (AID 2282905).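 Further: cell cycle arrest scored as ratio of 2N to 4N nuclear DNA content.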 Particulars: imaging, actives raise or lower the signal. The essentials: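 Compounds at 0.39–200 uM (0.5% DMSO) for 24 h, then fixed and Hoechst 33342 stained. Cell-cycle analysis of nuclear DNA content by high-content imaging, fitted bidirectionally versus DMSO.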
The nature of test [2]: APR_HepG2_NuclearSize_24hr: Apredica 24-hour HepG2 Assay for Nuclear Size (AID 2282907). To be noted: high-content imaging, actives raise or lower the signal. The essentials: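 HepG2 cells exposed 24 h to compounds at 0.39–200 uM (0.5% DMSO), fixed, Hoechst 33342 stained and imaged at 20x; nuclear diameter measured by automated image analysis, fitted bidirectionally against DMSO controls.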

Test [3] can be described thus: APR_HepG2_CellLoss_24hr: Apredica 24-hour HepG2 Assay for Cell Loss (AID 2282908).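 On AC50: fit in both directions so a hit may be cell loss or gain.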 To be noted: high-content imaging. The essentials:
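HepG2 cells exposed 24 hr to 0.39–200 uM compound in duplicate at 0.5% v/v final DMSO. Cells fixed in 3.7% formaldehyde and Hoechst 33342-stained. Cell number came from nuclear imaging at 20x. Bidirectional fit versus DMSO.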

The nature of test [4]: APR_HepG2_MicrotubuleCSK_24hr: Apredica 24-hour HepG2 Assay for Microtubule CSK Stabilty (AID 2282909). Particulars: HepG2 microtubule cytoskeleton imaging, actives raise or lower the signal. The essentials: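 HepG2 cells were treated 24 hr with compound at 0.39–200 uM in duplicate (0.5% DMSO final), then fixed and permeabilized. Alpha-tubulin immunofluorescence was imaged by high-content microscopy, with bidirectional fitting against DMSO and taxol as positive control.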

A short description of test [5]: APR_HepG2_MitoticArrest_24hr: Apredica 24-hour HepG2 Assay for Mitotic Arrest (AID 2282910). Particulars: high-content imaging, actives raise or lower the signal. The essentials:
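Compounds are dosed onto HepG2 cells across ten concentrations up to 200 uM for 24 hr. Cells are then fixed in 3.7% formaldehyde, permeabilised, and labelled for phospho-histone H3 and nuclei; images are scored by cell cycle analysis and fitted bidirectionally relative to DMSO.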

Test [6] in a line: APR_HepG2_MitoMembPot_24hr: Apredica 24-hour HepG2 Assay for Mitochondrial Membrane Potential (AID 2282911). Particulars: imaging, actives raise or lower the signal. A digest of the protocol: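 HepG2, 24 hr dosing, 10 concentrations 0.39–200 uM, 0.5% DMSO final. Live-cell MitoTracker Red CMXRos 250 nM 30 min, then 3.7% formaldehyde fix. HCS fluorescence imaging, 20x; bidirectional fit vs DMSO baseline.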

Test [7] in a line: APR_HepG2_MitoMass_24hr: Apredica 24-hour HepG2 Assay for Mitochondrial Mass (AID 2282912). Particulars: high-content imaging, actives raise or lower the signal. A digest of the protocol:
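HepG2 cells exposed 24 hr to 0.39–200 uM compound, 0.5% v/v DMSO, in duplicate. Stained before fixation with 250 nM MitoTracker Red CMXRos for 30 min, then imaged at 20x with Hoechst nuclei. Fitted in both directions against DMSO.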

Test [8] can be described thus: APR_HepG2_p53Act_24hr: Apredica 24-hour HepG2 Assay for p53 Activation (AID 2282913).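 Further: p53 protein immunofluorescence averaged per cell in HepG2 with Hoechst nuclei.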 Particulars: high-content imaging, actives raise or lower the signal. A digest of the protocol: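 Read-out: Cy5 immunofluorescence for p53 in fixed, permeabilized HepG2, imaged by HCS with Hoechst-defined nuclei. Dosing was 24 hr at 0.39–200 uM in 0.5% DMSO. Curves were fitted bidirectionally relative to DMSO.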

Test [9] can be described thus: APR_HepG2_CellLoss_72hr: Apredica 72-hour HepG2 Assay for Cell Loss (AID 2282915). To be noted: high-content imaging. A digest of the protocol:
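Cell number comes from Hoechst 33342-labelled nuclei, imaged at 20x after 3.7% formaldehyde fixation. Dosing was 0.39–200 uM, ten concentrations in duplicate, 0.5% DMSO final, for 72 h. Bidirectional fit relative to DMSO baseline.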

Test [10] can be described thus: APR_HepG2_P-H2AX_72hr: Apredica 72-hour HepG2 Assay for H2AX Phosphorylation (AID 2282916).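 Further: phospho-histone H2A.x immunostain intensity per cell marking DNA damage.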 Particulars: imaging, actives raise or lower the signal. A digest of the protocol:
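HepG2 cells treated 72 h at 0.39–200 uM, 0.5% DMSO final, duplicates. Formaldehyde-fixed, Triton-permeabilised, immunostained for phospho-H2A.x with Hoechst; fluorescence imaged at 20x, bidirectional fit versus DMSO.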

Test [11] is described as follows: APR_HepG2_MitoMembPot_72hr: Apredica 72-hour HepG2 Assay for Mitochondrial Membrane Potential (AID 2282917). To be noted: imaging, actives raise or lower the signal. The essentials:
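Membrane potential read by MitoTracker Red CMXRos (250 nM, 30 min, pre-fixation) fluorescence imaging of HepG2 after 72 hr exposure. Ten concentrations, 0.39–200 uM, duplicate wells, 0.5% DMSO; fitted in both directions against DMSO baseline.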

Test [12] in a line: APR_HepG2_MitoticArrest_72hr: Apredica 72-hour HepG2 Assay for Mitotic Arrest (AID 2282918). To be noted: high-content imaging, actives raise or lower the signal. A digest of the protocol: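 HepG2, 72 hr exposure, 0.39–200 uM in duplicate, 0.5% v/v DMSO final. Formaldehyde-fixed, Triton-permeabilized, anti-phospho-histone H3/FITC plus Hoechst. ArrayScan imaging at 20x; curves fit bidirectionally against DMSO baseline.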

Test [13] is described as follows: APR_HepG2_P-H2AX_24hr: Apredica 24-hour HepG2 Assay for H2AX Phosphorylation (AID 2282920). Particulars: high-content imaging, actives raise or lower the signal. A digest of the protocol: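 HCS fluorescence imaging of phospho-H2A.x immunostain (with Hoechst 33342 nuclear counterstain) in HepG2 after 24 hr compound exposure; 10 concentrations, 0.39–200 uM, duplicate wells, 0.5% v/v DMSO. Gain or loss of signal fitted relative to DMSO baseline.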

The nature of test [14]: APR_HepG2_StressKinase_72hr: Apredica 72-hour HepG2 Assay for Stress Kinase (AID 2282921). Particulars: HepG2 stress kinase (phospho-c-Jun) imaging, actives raise or lower the signal. The essentials: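 HepG2 cells treated 72 hr with 0.39–200 uM compound, 0.5% v/v DMSO, duplicate wells. After formaldehyde fixation and Triton permeabilization, stained with anti-phospho-c-Jun (1:500) and Cy3 secondary, imaged at 20x. Fitted in both directions against DMSO.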

The nature of test [15]: APR_HepG2_StressKinase_24hr: Apredica 24-hour HepG2 Assay for Stress Kinase (AID 2282922). To be noted: HepG2 stress kinase (phospho-c-Jun) imaging, actives raise or lower the signal. The essentials: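 HepG2, 24 hr dosing, 0.39–200 uM in duplicate, 0.5% DMSO; formaldehyde fix (3.7%), 0.5% Triton X-100; anti-phospho-c-Jun + Cy3 secondary, Hoechst counterstain; ArrayScan imaging; bidirectional curve fit vs DMSO baseline.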

Test [16] is described as follows: APR_HepG2_p53Act_72hr: Apredica 72-hour HepG2 Assay for p53 Activation (AID 2282923).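 Further: average cellular p53 protein immunofluorescence intensity in HepG2 cells.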 To be noted: high-content imaging, actives raise or lower the signal. The essentials:
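HepG2 cells exposed 72 h to 0.39–200 uM in 0.5% DMSO, duplicates. Fixed, permeabilized cells immunostained for p53 (Cy5) with Hoechst; imaged at 20x, fluorescence analyzed bidirectionally against DMSO.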

A short description of test [17]: APR_HepG2_MitoMass_72hr: Apredica 72-hour HepG2 Assay for Mitochondrial Mass (AID 2282924).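 Further: MitoTracker Red CMXRos stain intensity per cell imaged as mitochondrial mass.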 Particulars: high-content imaging, actives raise or lower the signal. A digest of the protocol: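 HepG2, 72 hr cmpd, 10 conc 0.39–200 uM in dup, DMSO 0.5% v/v. MitoTracker Red CMXRos 250 nM 30 min pre-fix; formaldehyde 3.7% fix 30 min RT. HCS imaging, gain/loss fit vs DMSO.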

Test [18] can be described thus: APR_HepG2_NuclearSize_72hr: Apredica 72-hour HepG2 Assay for Nuclear Size (AID 2282925). Particulars: high-content imaging, actives raise or lower the signal. The essentials:
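HepG2; cpd 0.39–200 uM, 10 conc, duplicate; 72 h; DMSO 0.5% v/v; fix 3.7% formaldehyde 30 min RT; Triton permeabilization; Hoechst 2 ug/mL; HCS imaging 20x; nuclear diameter; gain/loss fit vs DMSO.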

Test [19] can be described thus: APR_HepG2_CellCycleArrest_72hr: Apredica 72-hour HepG2 Assay for Cell Cycle Arrest (AID 2282914). To be noted: high-content imaging, actives raise or lower the signal. A digest of the protocol: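 HepG2, 72 hr exposure, 10-point 0.39–200 uM, duplicate, 0.5% DMSO final. Fix 3.7% formaldehyde 30 min RT, Triton X-100 0.5%, Hoechst 33342 2 ug/mL. ArrayScan 20x, six fields/well; DNA content per nucleus; bidirectional fit vs DMSO.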

The nature of test [20]: APR_HepG2_MicrotubuleCSK_72hr: Apredica 72-hour HepG2 Assay for Microtubule CSK Stabilty (AID 2282919). To be noted: HepG2 microtubule cytoskeleton, high-content imaging, actives raise or lower the signal. The essentials: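 Read-out is tubulin fluorescence intensity from high-content imaging of HepG2 cells, with nuclei identified by Hoechst 33342. Treatment lasts 72 h at 0.39–200 uM, and curves are fitted bidirectionally against the DMSO negative control.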

As for `Nc1cc(Cl)cc(C(=O)O)c1Cl`, the result in [1], in test [2], in test [3], in test [4], in [5] and in test [6] was inactive. Also, the molecule was classed as inactive in test [7], in [8], in [9], in [10], in test [11] and in test [12]. For the same molecule, the outcome in test [13], in [14], in test [15], in [16], in [17] and in test [18] was inactive.

For the molecule `O=[N+]([O-])C(Br)(CO)CO`, the AC50 (commonly the concentration giving half of the maximal activity seen) in [1] was 116 µM (active); in test [3] it was 25.6 µM (active); in test [6], 84.6 µM (active); in test [9], 35.5 µM (active); in test [18], 163 µM (active). The call in test [2], in test [4], in test [5], in test [7], in [19] and in test [10] was inactive. In addition, the molecule was classed as inactive in test [11], in [12], in test [20], in [13], in [14] and in [15]. For the same molecule, the result in test [17] was inactive.

`CCCCC(CC)COC(=O)c1ccc(C(=O)OCC(CC)CCCC)c(C(=O)OCC(CC)CCCC)c1` (stereo unspecified): the result in test [1], in test [2], in test [3], in test [4], in [5] and in [6] was inactive. The molecule was classed as inactive in test [7], in [8], in test [9], in [10], in test [11] and in [12]. Besides, the result in test [13], in test [14], in test [15], in test [16], in test [17] and in [18] was inactive.

Turning to `CC(C)COC(=O)c1ccccc1C(=O)OCC(C)C`, the concentration at half-maximal activity (AC50) in test [1] was 85.7 µM (active); in test [3], 87 µM (active); in test [6] it was 53.7 µM (active); in [7] it was 108 µM (active); in test [9], 63.2 µM (active); in test [11], 80 µM (active). Besides, the AC50 was 67 µM (active) in test [12], 77.3 µM (active) in [13] and 84.7 µM (active) in test [17]. The result in test [2], in test [4], in test [5], in [10], in [20] and in test [14] was inactive. The molecule was called inactive in test [15] and in test [18].
